Shown are actives, neighbours in structure and some others; about 2.4% of the full set was active somewhere.
D2 PAM-1 – positive allosteric modulators of human D2 dopamine receptor; potentiation, % at 10 µM; 0.34% of 340,000 active; P14416; HEK293 T-REx D2, calcium flux, EC20 dopamine potentiation;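 active = potentiation over 3 SD above the plate norm, cut at about 30% in these data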; note: 0% is about no effect
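Primary screen. Calcium kinetics in induced HEK293 T-REx D2 cells: compound pre-addition 180 s, EC20 dopamine, 180 s more.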
D2 ag-1 – D2 dopamine receptor (human) agonism; 0.53% of 340,000 active; activation, % at 2 µM; P14416; HEK293 T-REx D2 cells, calcium flux agonist mode;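 active = activation over 3 SD above normal in the single-dose calcium agonist read, cut at about 30% in these data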; note: 0% is about no effect
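In this primary screen, compounds producing a positive calcium signal within 180 s of addition to tetracycline-induced, force-coupled HEK293 Trex D2 cells are flagged; cells are dye-loaded with a no-wash calcium kit beforehand.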
D2 ag-2 – activates the human D2 dopamine receptor; P14416; DiscoveRx PathHunter D2 beta-arrestin, luminescence, 90 min; 100% = 57 uM dopamine signal; activation, % (no concentration beside the values); 0.084% of 360,000 active; AID 624465; in the data active = activation above about 40%; inconclusive = between about 15% and that limit
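DiscoveRx PathHunter D2 beta-arrestin cells (2,100/well) attached overnight, then compound-stimulated 90 min at 37 C in HBSS/10 mM HEPES/0.1% Tween-20 buffer; beta-galactosidase complementation read by luminescence after 1 h at ambient temperature. Dopamine 57 uM final (EC100) as control.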
D2 PAM-2 – positive allosteric modulators of human D2 dopamine receptor | DiscoveRx D2 beta-arrestin cells, luminescence, 90 min; 100% = 57 uM dopamine signal | potentiation, % (concentration not given with the values) | 0.23% of 360,000 active | AID 624464; in the data active = potentiation above about 50%; inconclusive = mostly about 30% to 49%
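PathHunter beta-arrestin assay in DiscoveRx D2 cells. Compounds were added with an EC20 of dopamine (50 nM final) for 90 min at 37 deg C. Luminescence was read 1 h after detection reagent, with 57 uM dopamine as the EC100 control.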
D2 antag – D2 dopamine receptor (human) antagonism; 2% of 340,000 active; inhibition, % at 10 µM; HEK293 TREx D2 cells, calcium flux, dopamine EC80; P14416; AID 485344; in the data active = inhibition above about 30%; inactive = below that, where a call was filed; note: 0% is about no effect
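Inhibition of EC80 dopamine-driven calcium flux, recorded kinetically, defines activity here; cells are a tetracycline-induced HEK293 T-REx line expressing force-coupled D2.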
D3 arrestin ag – activates human D3 dopamine receptor beta-arrestin recruitment; shares compounds with D2 ag-1; AID 720506; DiscoveRx D3 beta-arrestin cells, luminescence, 90 min; Potency, µM (doses to about 76.9 µM), without a hit: top-dose activation, most hits filed as activators; 4% of 2,300 active;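 note: potency is the fitted concentration of half-maximal effect; 100% = dopamine control response; nearly all actives have a fitted effect of over 70% in size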
Target sequence (P35462 whole entry, looked up): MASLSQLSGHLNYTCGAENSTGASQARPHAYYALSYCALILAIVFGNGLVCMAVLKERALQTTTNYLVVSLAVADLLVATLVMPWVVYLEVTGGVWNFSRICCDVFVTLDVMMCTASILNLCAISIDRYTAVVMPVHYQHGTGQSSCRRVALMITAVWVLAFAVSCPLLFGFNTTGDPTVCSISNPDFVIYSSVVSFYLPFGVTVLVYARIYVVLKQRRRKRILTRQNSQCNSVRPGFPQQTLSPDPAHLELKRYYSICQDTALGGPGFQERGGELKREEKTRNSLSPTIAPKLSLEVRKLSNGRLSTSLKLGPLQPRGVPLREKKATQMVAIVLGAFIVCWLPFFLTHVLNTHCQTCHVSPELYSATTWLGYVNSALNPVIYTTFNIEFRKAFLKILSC
D2 ag-3 – counter-screen for D3 agonists: human D2 dopamine receptor agonism; Potency, µM (doses to about 76.9 µM), without a hit: at the highest dose activation, most hits filed as activators; 5.9% of 2,300 active; AID 720507; shares compounds with D2 ag-1; DiscoveRx PathHunter D2 beta-arrestin, luminescence, 90 min; response scale: percent relative to full dopamine signal; note: potency is the fitted concentration of half-maximal effect; % of control where 0% means no effect; nearly all actives have a fitted effect of over 70% in size
Active calls of the source: *; ? = inconclusive; nt = no result shown. Unless noted, calls come from the whole dose curve; as a rule, active = well fitted activation curve with a large enough effect; inconclusive = small, poorly fitted or top-dose-only effect; inactive = flat fitted curve, though single readings scatter.

SMILES	D2 PAM-1	D2 ag-1	D2 ag-2	D2 PAM-2	D2 antag	D3 arrestin ag	D2 ag-3
CCOc1ccc(/C=N/NC(=O)c2nnn(-c3nonc3N)c2-c2cccs2)cc1	5	7	3	-3	16	1%	-5%
Cc1ccc(C(=O)/C=C/Nc2ccc(S(=O)(=O)Nc3cc(C)nc(C)n3)cc2)cc1	-19	-1	-1	6	17	-4%	2%
COc1ccc(OC)c(S(=O)(=O)NCc2cn3c(C)csc3n2)c1	-20	nt	-3	-13	nt	nt	nt
COc1cccc(-n2c(N)cc(=O)nc2SCC(=O)N2CCN(c3ccccc3)CC2)c1	-9	21	-2	-6	9	-5%	6%
C/C=C/c1cc(CN2CCN(c3ccccc3)CC2)c(O)c(OC)c1	-33	nt	5	3	nt	-5%	6%
COCc1cc(C)nc(SCc2ccc(F)cc2)c1C#N	9	0	-4	-1	42*	-10%	-2%
COc1cccc(OC)c1OCC(O)CN1CCN(c2ccc(F)cc2)CC1 (stereo not given)	-31	56*	4	-25	73*	-10%	5%
CCOc1ccc2nc(N(CCCN(C)C)C(=O)c3ccc(S(=O)(=O)N4CCCC4)cc3)sc2c1	7	2	1	-15	31*	-17%	-2%
Cc1ccc(-c2nnc(SCC(=O)NC3CCCC3)nc2-c2ccc(C)cc2)cc1	3	nt	nt	nt	nt	nt	nt
COc1cc(NC(=O)c2ccccc2)c(OC)cc1NC(=O)CN1CCN(c2ccccn2)CC1	-29	2	7	?	-3	?	?
Cc1ccc(S(=O)(=O)c2nnn3c2nc(NCc2cccs2)c2sccc23)cc1C	-6	0	nt	nt	nt	nt	nt
CN(C)c1ccc(NC(=O)CCN2CCN(c3ccccn3)CC2)cc1	-27	80*	?	?	85*	?	0.25µM*
CN(C)CC(C)(C)CNc1ccc(S(=O)(=O)N2CCCC2)cn1	nt	nt	1	-2	nt	nt	nt
CCOC(=O)C1(CCOC)CCN(Cc2cccc(OCc3ccccc3)c2)CC1	-20	63*	1	-4	37*	0%	25%
C[C@H]1[C@H](C)CC[C@]2(C)CC[C@]3(C)C(=CC(=O)C4[C@@]5(C)CC[C@H](O)C(C)(C)C5CC[C@]43C)[C@H]12 (stereo not given in full)	0	0	-4	0	21	-2%	-1%
CC1CN(C)C(C)C/C1=N/Oc1ccccc1[N+](=O)[O-] (stereo not given)	-19	41*	7	-11	25	20%	18%
CC(c1ccccc1)n1c(-c2cccs2)nc2c(c(=O)c3ccccc3n2C)c1=O (stereo not given)	20	2	-2	-9	9	-10%	-5%
O=C(NCCc1ccccc1)c1cc(-c2ccccc2)nc2n[nH]c(-c3ccccc3)c12	6	1	nt	nt	nt	nt	nt
CCC1=Nc2ccc(Br)cc2C(c2ccccc2)N1CC(=O)OC (stereo not given)	-22	0	-4	-20	3	nt	nt
COc1cc(NC(=O)CCS(=O)(=O)c2ccc3c(c2)CC(=O)N3C)cc(OC)c1OC	-3	0	nt	nt	nt	nt	nt
Cc1cc(O)c2c(c1)C(=O)c1cc(O)cc(O)c1C2=O	nt	nt	-5	-4	nt	nt	nt
CCCn1c(=N)c(C(=O)NC2CCCCC2)cc2c(=O)n3cc(C)ccc3nc21	-7	2	nt	nt	nt	nt	nt
Cc1ccc(S(=O)(=O)N2CCOCC2)cc1NC(=O)CNCC1CCCCC1	-16	53*	?	-2	50*	?	?
CC1(C(=O)OCC(=O)NCc2ccc(Cl)cc2)CC1(Cl)Cl (stereo not given)	nt	nt	-5	-4	nt	nt	nt
CCn1c(SCc2cccc(Br)c2)nnc1-c1nonc1NC(C)=O	6	nt	nt	nt	nt	nt	nt
SMILES	D2 PAM-1	D2 ag-1	D2 ag-2	D2 PAM-2	D2 antag	D3 arrestin ag	D2 ag-3
Cc1cc(C(=O)N2CCN(C/C=C/c3ccccc3)CC2)no1	1	1	0	-9	6	nt	nt
O=[N+]([O-])c1ccc(C(c2sc3nc(-c4ccco4)nn3c2O)N2CCC3(CC2)OCCO3)cc1 (stereo not given)	-1	1	nt	nt	nt	nt	nt
O=C1NCCCc2c1oc1ccc(O)cc21	-7	1	-4	-15	-17	nt	nt
Cc1ccc(C2(C)NC(=O)N(CCOc3ccccc3)C2=O)cc1 (stereo not given)	-5	0	-4	9	-12	nt	nt
Cc1ccc(C)c(NC(=O)N2CCN(C(=O)c3nsc4ccccc34)CC2)c1	7	1	nt	nt	nt	nt	nt
Cc1nn2c(-c3cccc(NC(=O)c4ccc(Cl)cc4)c3)nnc2c2ccccc12	5	-1	nt	nt	nt	nt	nt
O=C(CCN1CCN(C(c2ccccc2)c2ccccc2)CC1)N/N=C/c1ccc(O)cc1	-19	-3	-3	-27	-11	nt	nt
Cc1cc(NC(=O)COc2coc(CN3CCN(c4ccccc4F)CC3)cc2=O)no1	-21	62*	12	7	15	15%	?
CC1CCCN(CCCNS(=O)(=O)c2cc(Br)cc3c2N(C(=O)C2CC2)CC3)C1 (stereo not given)	nt	nt	5	-13	nt	nt	nt
COc1cc(NC(=O)CCn2cnc3ccccc3c2=O)cc(OC)c1	2	1	nt	nt	nt	nt	nt
CN1CCc2c(sc(/N=C/c3c[nH]c4ccccc34)c2C#N)C1	-26	49*	7	-20	-6	12%	-4%
CCCc1ccc(OCC(O)CN2CCN(c3ccccn3)CC2)cc1 (stereo not given)	-20	78*	?	-11	74*	1.3µM*	?
CSc1nc2ccc(NC(=O)c3cccs3)cc2s1	nt	nt	3	-19	nt	nt	nt
O=C(Cn1cc(C(=O)c2ccncc2)c(=O)c2cc(F)ccc21)Nc1ccc(Cl)cc1	-17	nt	nt	nt	nt	nt	nt
COc1ccc(C2OC(=O)CC2C(=O)NCc2ccc(F)cc2)cc1OC (stereo not given)	7	-1	3	-32	7	-7%	-6%
O=c1[nH]c(-c2ccco2)nc2sc3c(c12)CCCC3	-21	52*	0	-7	9	-5%	-5%
Cc1ccccc1Cn1c(SCc2ccc(C(=O)NC(C)c3ccccc3)cc2)nc2ccncc21 (stereo not given)	14	nt	nt	nt	nt	nt	nt
O=C(/C=C/c1ccccc1Cl)Nc1nc(-c2cccs2)ns1	-6	0	nt	nt	nt	nt	nt

Screening data from PubChem BioAssay.
